Compound activity from PubChem.
TrxR1 inh – inhibitors of rat thioredoxin reductase 1 | recombinant rTrxR1, NADPH fluorescence consumption, selenite substrate | Potency, µM (titrated, usually from 114 µM), inactives show top-dose activity change, negative = inhibition, usual class: inhibitors | 1% of 390,000 active | AID 588453; further: nearly all actives have a fitted effect of over 65% in size
Target sequence (O89049 whole entry, looked up): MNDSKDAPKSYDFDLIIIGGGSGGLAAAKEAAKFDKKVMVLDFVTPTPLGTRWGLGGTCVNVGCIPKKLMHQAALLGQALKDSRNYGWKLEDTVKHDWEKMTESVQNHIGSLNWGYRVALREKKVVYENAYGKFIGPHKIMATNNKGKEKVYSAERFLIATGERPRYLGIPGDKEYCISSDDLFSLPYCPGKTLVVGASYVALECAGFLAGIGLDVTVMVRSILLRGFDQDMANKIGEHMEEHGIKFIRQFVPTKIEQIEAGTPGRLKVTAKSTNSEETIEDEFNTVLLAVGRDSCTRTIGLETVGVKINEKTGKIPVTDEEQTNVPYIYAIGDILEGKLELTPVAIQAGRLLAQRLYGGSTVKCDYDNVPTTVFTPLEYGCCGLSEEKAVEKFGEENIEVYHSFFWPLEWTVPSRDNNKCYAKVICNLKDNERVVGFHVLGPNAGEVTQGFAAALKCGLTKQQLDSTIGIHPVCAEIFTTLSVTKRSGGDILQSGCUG
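Rat TrxR1 (90 nM in the dispensed reagent) was pre-reduced with 400 uM NADPH for 5 min at room temperature, then incubated with compound for 15 min. After 400 uM selenite was added, NADPH fluorescence (Ex 340/Em 450 nm) was followed for 8 min.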
mIDH1 inhibitor – blocks human mutant IDH1 R132H enzyme; IDH1-R132H enzyme, NADPH consumption, diaphorase/resazurin fluorescence; AID 602179; O75874; 0.093% of 390,000 active; Potency, µM (doses to about 76.6 µM), for inactives: top-dose activity change, negative = inhibition, most hits filed as inhibitors; further: nearly all actives have a fitted effect of over 65% in size
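IDH1-R132H (0.5 ug/mL) preincubated 30 min with compound, then NADPH (0.016 mM) and alpha-KG (2 mM) added; 80 min at RT, pH 7.5. Remaining NADPH coupled via diaphorase/resazurin to fluorescence (540/590 nm); concentration-response curves normalized to no-enzyme control.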
VDR inh – vitamin D3 receptor (human) inhibition | 0.93% of 400,000 active | VDR-SRC2-3 peptide fluorescence polarization, 2 h | P11473 | AID 504847 | Potency, µM, inactives show max response, negative = inhibition, usual class: inhibitors
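FP read-out; VDR + SRC2-3 coactivator peptide; 23 nl compound by pintool; 2 h RT incubation; reagents held at 4 deg C, protected from light.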
TrxR1 substrate – rat thioredoxin reductase 1 substrate activity. 0.01% of 390,000 active. purified TrxR1 substrate turnover, NADPH consumption readout. O89049. Potency, µM (doses to about 114 µM), for inactives: top-dose activity change, negative = substrate turnover; further: nearly all actives have a fitted effect of over 50% in size
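Rat TrxR1, dispensed at 90 nM, was prereduced with 400 uM NADPH (final) for 5 min at ~22 deg C, then incubated with compound 15 min before 400 uM selenite. A first-read NADPH fluorescence drop versus no-compound background flagged substrates.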
PLK1 PBD block – blocks phosphopeptide binding to human PLK1 polo-box domain; Plk1 PBD binding of FITC phosphopeptide, fluorescence polarization; Potency, µM, for the others: max response, negative = inhibition, hits mostly inhibitors; 2.8% of 360,000 active; AID 720504; further: series mostly up to about 57 µM; nearly all actives have a fitted effect of over 65% in size
Sfp PPTase inh – blocks B. subtilis Sfp PPTase activity; 3.5% of 310,000 active; Biochemical Sfp PPTase activity, qHTS; Potency, µM, without a hit: largest response in the series, negative = inhibition, hits mostly inhibitors; AID 1490;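 further: the enzyme is Sfp with the accession as filed and its product quenches rhodamine fluorescence; 0% = enzyme reaction without inhibitor and -100% = no enzyme wells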
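Fluorescence-quenching assay: 15 nM Sfp-PPTase preincubated 15 min at room temperature with compound, then 5 uM rhodamine-CoA and 12.5 uM BHQ-2-labelled YbbR peptide added. Fluorescence (ex 525/em 598 nm) read at start and after 30 min; difference gives rate.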
* = called active by the depositor; ? = inconclusive; . = not tested or not shown; [ ] = another dose, or the depositor's remark. The list is not random: actives were taken first. Their share in the collection is about 5.2%. The call rests on the fitted dose curve; in most records, active means well fitted curve in the direction sought with a large enough effect; inconclusive means small, poorly fitted or top-dose-only effect, or another doubt; inactive means no such curve, though single readings can be large; an effect the other way counts as inactive or inconclusive. Unless noted, on the % scale 0 is the no-effect control and ±100 the full control effect; potency means the concentration at half of the fitted maximal effect.

SMILES | TrxR1 inh | mIDH1 inhibitor | VDR inh | TrxR1 substrate | PLK1 PBD block | Sfp PPTase inh
O=C(CCS(=O)(=O)c1ccc2c(c1)NC(=O)CO2)NCc1ccccc1 | 22%[57.1 µM] | 6% | -6% | 5%[57.1 µM] | -10% | 16%
COc1ccccc1NC(=O)CCC(=O)c1ccc(-c2ccccc2)cc1 | -5% | 5% | ? | -5% | 30µM* | -2%
Cc1ccc(-c2nc3ccc(C(=O)O)cc3nc2-c2ccc(C)cc2)cc1 | -26% | ? | -6% | 478% | 30µM* | 5%
CCCC12CN3CC(C)(CN(C1)C3c1ccco1)C2=O (stereo not drawn) | -12% | 26% | ? | -7% | 19µM* | -9%
COc1ccccc1-c1ccc(C(=O)O)o1 | -34% | 7% | ? | 204% | -11% | 11%
COc1ccc(S(=O)(=O)N2CCC(n3c(C)nc4cccnc43)CC2)cc1Cl | 5%[57.1 µM] | -1% | 7% | 0%[57.1 µM] | . | .
COc1ccc(NC(=O)C2CCCN2C(=O)NCc2ccccc2)cc1 (stereo not drawn) | 16%[57.1 µM] | 1% | 71µM* | 5%[57.1 µM] | 15µM* | 23%
CCOc1ccccc1NC(=O)Cn1nc(N2CCN(c3ccccc3)CC2)ccc1=O | -4%[57.1 µM] | 19% | 4% | -7%[57.1 µM] | . | .
COc1ccc(CC(=S)NCCc2ccccc2)cc1 | 0% | 0% | ? | -3% | 7.5µM* | 14µM*
COc1cc(/C=C2/C(C)=C(C#N)c3nc(N)c(C#N)c(C)c32)ccc1OCC(=O)O | -66% | -21% | 7% | 10%[57.1 µM] | 24µM* | ?
C=CCOc1ccc(C2C(C(=O)c3cccs3)=C(O)C(=O)N2c2nnc(C)s2)cc1 (stereo not drawn) | -28% | 3% | -16% | -10% | ? | .
Nc1nc(-c2ccccc2)c(N=Nc2ccc(Cl)cc2)s1 | -13% | 0% | -9% | -16% | ? | 25µM*
CCOC(=O)Cc1c[nH]c(=S)[nH]c1=O | -16% | 15% | 2% | -3% | -2% | 79µM*
CC1(C)CC(=O)C(C2C3=C(CC(C)(C)CC3=O)Oc3ccccc32)C(=O)C1 (stereo not drawn) | 56µM* | 4% | -6% | -6% | -19% | 5%
CCN1C(=NCCCOC(C)C)N[C@@H](CCc2ccccc2)[C@H](C(=O)NCCCOC(C)C)[C@H]1C | -5% | 1% | -21% | 5% | 24µM* | 0%
CCC(C)NC(=O)C1c2ccccc2C(=O)N(c2ccc(OC)cc2)C1c1ccc(OC)cc1 (stereo not drawn) | -4% | 3% | ? | -5% | 24µM* | 19%
CC(C(=O)NC1C(=O)N2C(C(=O)O)=C(CSc3nnnn3C)CSC12)n1cc(Br)cn1 (stereo not drawn) | ? | -2% | -15% | 12%[57.1 µM] | -22% | 10%
COC(=O)c1ccc(/C=C/c2c(-c3ccc(OC)cc3)oc3ccccc23)cc1 | 33% | -6% | -31% | 82% | -6% | -12%
Cc1ccc(NC(=O)c2cc(NC(=O)c3ccco3)ccc2N2CCOCC2)cc1 | -3% | -2% | 0% | 3% | -4% | -7%
O=C(Nc1ccc(NC(=O)c2ccc(Br)cc2)c(Cl)c1)c1ccc(Br)cc1 | 1% | 0% | -14% | -4% | . | .
COc1ccccc1CCC(=O)Nc1ccc2c(c1)c(=O)n(C)n2C | . | . | . | . | -15% | .
COc1ccc(CCN2CC(C(=O)N(C)Cc3ccc(C)o3)CCC2=O)cc1 (stereo not drawn) | 50µM* | -6% | -14% | 1% | -13% | 22µM*
CCCC(=O)Oc1ccc2c(C)cc(=O)oc2c1 | ? | 6% | 2% | 73% | -6% | 11%
COc1ccccc1NC(=O)CSc1nnnn1-c1ccccc1F | -1% | 0% | -9% | -3% | 27µM* | 40µM*
COCc1cc(=O)n2[nH]c(-c3ccsc3-n3c(C)ccc3C)cc2n1 | ? | -1% | 0% | 9%[57.1 µM] | ? | 56µM*
SMILES | TrxR1 inh | mIDH1 inhibitor | VDR inh | TrxR1 substrate | PLK1 PBD block | Sfp PPTase inh
Cc1ccc(CNC(=O)Cn2c(=O)n(-c3ccc(Cl)cc3)c(=O)c3c(C)c(C)sc32)cc1 | 16% | -10% | -6% | -4% | . | .
Cc1ccc2nc(CCc3nc4ccc(C)cc4o3)oc2c1 | -9% | 5% | ? | -10% | 6µM* | 14%
COc1ccc(C(=O)CN2CCN(c3ccc(F)cc3)CC2)cc1 | ? | -2% | -16% | 1% | -6% | -5%
O=C(CCCN1C(=O)/C(=C/c2ccccc2)SC1=S)Nc1ccc(C(=O)O)c(O)c1 | -12% | -2% | ? | -12% | ? | 13%
O=C1OC(CN2CCOCC2)CN1N=Cc1ccc([N+](=O)[O-])o1 (stereo not drawn) | ? | 3% | 10% | -11% | -7% | .
COc1cc(OC)c(NS(=O)(=O)c2ccc3c(c2)CCCN3C(C)=O)cc1Cl | 4%[57.1 µM] | -10% | -1% | -2%[57.1 µM] | . | .
N#CC1=C(SCC(=O)Nc2ccccc2)NC(=O)CC1c1ccco1 (stereo not drawn) | -4% | 11% | -11% | 8% | -13% | .
CC1S/C(=N/N=C/c2ccco2)N(Cc2ccc(F)cc2)C1=O (stereo not drawn) | ? | 7% | -16% | -1% | -18% | -7%
COc1cc(NC(=O)Cn2c(=O)n(Cc3ccccc3OC)c(=O)c3cccnc32)cc(OC)c1 | 36% | 3% | -13% | 16% | . | .
COc1ccc(C(=O)NNC(=O)C2=NN(c3ccccc3)C(=O)CC2)cc1 | 22% | -6% | -10% | -4% | -18% | -8%
Cc1cc(O)c(C(=O)/C=C/c2ccccc2O)c(=O)o1 | ? | 3% | ? | -1% | 21µM* | -14%
Cc1ccc2c(c1)c1c(c(=O)n(Cc3ccccc3)c(=O)n1CC(=O)Nc1ccccc1F)n2C | 3% | 26% | 8% | -1% | . | .
CN(Cc1ccccc1)C(=O)C(=O)c1c[nH]c2ccccc12 | . | -3% | . | . | 2% | .
CC(=O)CSc1ncnc2nc[nH]c12 | -2%[57.1 µM] | 10% | 14% | 12%[57.1 µM] | -1% | 0%
COc1ccc(NC(=O)CNS(=O)(=O)c2cccc3nonc23)c(OC)c1 | -10% | 0% | 3% | 2% | 30µM* | 5%
O=C(Nc1cc(C(F)(F)F)cc(C(F)(F)F)c1)O[C@@H]1c2ccccc2[C@@H]2Cc3csc[n+]3[C@H]12 | . | . | . | . | 1% | .
O=C(O)CCCCCN1C(=O)/C(=C\c2ccc(-c3ccc(Cl)cc3)o2)SC1=S | -3% | -12% | 8% | -4% | -15% | 6.3µM*
N#C/C(=C\c1ccccc1)C(=O)N1CCN(c2ccccc2F)CC1 | -23% | 2% | 45µM* | -3% | -16% | -2%
O=C(O)CCn1cc(/C=C\C(=O)c2ccc(Cl)cc2)c(-c2cccc(Br)c2)n1 | ? | 4% | 50µM* | -11% | 24µM* | 3%
